Where two headings read alike, the source gives them in different places.
Columns and labels:
[1] = tested on: GRK7; conditions: concentration: 1 μM, replicates: in singlicate; n = 1
[2] = tested on: GSK3A; conditions: concentration: 1 μM, replicates: in singlicate; n = 1
[3] = tested on: GSK3B; conditions: n = 1
[4] = tested on: T1, HASPIN; conditions: concentration: 1 μM, replicates: in singlicate; n = 1
T1 construct: gene GSG2

[5] = tested on: HCK; conditions: concentration: 1 μM, replicates: in singlicate; n = 1
[6] = tested on: HIPK1; conditions: concentration: 1 μM, replicates: in singlicate; n = 1
[7] = tested on: HIPK2; conditions: concentration: 1 μM, replicates: in singlicate; n = 1
[8] = tested on: HIPK3; conditions: concentration: 1 μM, replicates: in singlicate; n = 1
[9] = tested on: HIPK4; conditions: concentration: 1 μM, replicates: in singlicate; n = 1
[10] = tested on: HPK1; conditions: concentration: 1 μM, replicates: in singlicate; n = 1
[11] = concentration: 1 μM, replicates: in singlicate
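Note: KINOMEscan kinase panel screen.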

SMILES | %Inh [1] | %Inh [2] | %Inh [3, 11] | %Inh [4] | %Inh [5] | %Inh [6] | %Inh [7] | %Inh [8] | %Inh [9] | %Inh [10] | %Inh ([3]; 1 µM)
O=C(Nc1ccc2c(c1)OCO2)NC1CCN(c2ccnc(Nc3ccc(F)cc3)n2)C1 (centres unmarked) [GSK1379724] | 0% | 1% | 16% | 0% | 0% | 0% | 0% | 1% | 0% | 45% | 
COc1ccc(C2=C(Nc3cccc(C(=O)O)c3)C(=O)NC2=O)cc1 [SB-390765] | 12% | 7% |  | 28% | 8% | 8% | 16% | 21% | 21% | 0% | 31%
Cc1c(O)cccc1Nc1ccnc2ccc(C(F)(F)F)cc12.Cl [GW466413] | 0% | 9% | 0% | 34% | 43% | 0% | 0% | 0% | 0% | 3% | 
COc1ccccc1-c1ccc2c(NC(=O)C3CC3)n[nH]c2n1 [SB-711239] | 0% | 6% |  | 41% | 0% | 0% | 0% | 1% | 0% | 41% | 0%
Cc1ccc(NC(=O)Nc2cccc(Cl)c2)cc1-c1ccc(C(=O)Nc2ccncc2)cc1 [GSK1398468] | 0% | 22% | 4% | 0% | 0% | 0% | 0% | 3% | 0% | 40% | 
Fc1cccc(COc2nnc(-c3ccc4c(c3)CCO4)o2)c1 | 8% | 0% | 9% | 44% | 0% | 25% | 23% | 0% | 3% | 0% | 
COc1cc(Nc2nccc(N3CCC(NC(=O)Nc4cc(C)ccc4C)C3)n2)cc(OC)c1OC (centres unmarked) [GSK1379762] | 0% | 0% | 11% | 0% | 0% | 0% | 0% | 13% | 0% | 66% | 
CCn1c(-c2ccccn2)nc2cnccc21 [SB-736398] | 0% | 22% | 0% | 47% | 0% | 0% | 13% | 0% | 0% | 38% | 
COc1cc2ncnc(Nc3ccc4nc(-c5ccccc5)[nH]c4c3)c2cc1OC.Cl [GW282450] | 0% | 0% | 22% | 0% | 0% | 6% | 0% | 32% | 35% | 1% | 
Cc1cccc(-c2nc(Nc3cccc(C(N)=O)c3)c3ccccc3n2)n1 [GW876019] | 9% | 16% | 12% | 14% | 24% | 44% | 43% | 2% | 0% | 36% | 
CCCc1ccc(S(=O)(=O)NC2CCN(c3ccnc(Nc4ccc(F)cc4)n3)C2)cc1 (centres unmarked) [GSK1379715] | 0% | 2% | 21% | 0% | 0% | 0% | 0% | 0% | 0% | 37% | 
Cc1ccc(C(=O)Nc2ccc(Nc3ccnc4cc(-c5ccccn5)ccc34)cc2O)cc1.Cl [GW440146] | 0% | 7% | 4% | 30% | 72% | 8% | 0% | 4% | 0% | 34% | 
CN1C(=O)C(Nc2ccc(Cl)c(C(=O)O)c2)=C(c2ccc(Cl)cc2)C1=O [SB-404290] | 0% | 6% | 33% | 21% | 17% | 19% | 8% | 34% | 11% | 0% | 
CS(=O)(=O)c1ccc(-c2c(-c3ncn[nH]3)sc(N3CCOCC3)c2C#N)cc1 | 43% | 0% | 24% | 0% | 43% | 38% | 24% | 28% | 8% | 0% | 
Cc1ccc(-c2cc(-c3c[nH]nc3-c3ccccn3)ccn2)cc1 [GW684088] | 0% | 22% | 2% | 35% | 0% | 7% | 0% | 1% | 0% | 24% | 
CS(=O)(=O)c1ccc(-c2nc3n(c2-c2ccncc2)CCC3)cc1 [SKF-105942] | 0% | 0% | 10% | 0% | 0% | 0% | 0% | 8% | 0% | 37% | 
O=C(Nc1ccccc1)Nc1cccc(Oc2ccc3nccn3n2)c1 | 0% | 50% | 0% | 4% | 24% | 0% | 27% | 0% | 9% | 33% | 
COc1ccc(CNC(=O)NC2CCN(c3ccnc(Nc4cc(OC)c(OC)c(OC)c4)n3)C2)cc1 (centres unmarked) [GSK1379748] | 0% | 7% | 0% | 38% | 0% | 0% | 8% | 33% | 0% | 53% | 

SMILES | %Inh [1] | %Inh [2] | %Inh [3, 11] | %Inh [4] | %Inh [5] | %Inh [6] | %Inh [7] | %Inh [8] | %Inh [9] | %Inh [10] | %Inh ([3]; 1 µM)
Cc1cccc(-c2nc(-c3ccc(S(C)(=O)=O)cc3)sc2-c2ccnc(NCCc3ccccc3)c2)c1 | 7% | 0% | 0% | 42% | 0% | 15% | 0% | 6% | 8% | 11% | 
Fc1cc(Cl)ccc1Nc1ccnc2cc(I)ccc12 [GW551191] | 0% | 26% | 3% | 0% | 0% | 0% | 0% | 0% | 0% | 35% | 
Cc1cc(NCC(c2ccccc2)c2ccccc2)nc(NCc2ccc(C(F)(F)F)cc2)n1 [GW497681] | 0% | 4% | 0% | 0% | 0% | 0% | 0% | 0% | 0% | 23% | 
C[C@@H]1CCCCN1c1cc(-c2ccc3c(N)n[nH]c3c2)nc(N)n1 [GSK2258759] | 0% | 3% | 3% | 14% | 0% | 0% | 0% | 14% | 0% | 28% | 
Cn1cncc1-c1ccc2ncnc(Nc3ccc(OCc4ccccc4)cc3)c2c1 [GW320571] | 0% | 0% | 4% | 10% | 0% | 41% | 49% | 51% | 13% | 32% | 
COc1ccc(Nc2nccc(NCCNC(=O)Nc3ccccc3F)n2)cc1 [GSK1379901] | 0% | 30% | 13% | 0% | 0% | 0% | 0% | 7% | 0% | 36% | 
O=C(O)COc1ncnc2cc(-c3ccc4[nH]ncc4c3)sc12 | 0% | 25% | 27% | 41% | 14% | 45% | 47% | 47% | 38% | 7% | 
O=C(Nc1n[nH]c2cc(-c3cccc(F)c3F)ccc12)C1CC1 [SB-733894] | 55% | 0% | 25% | 9% | 0% | 29% | 15% | 19% | 3% | 0% | 
Cc1cccc(-c2cc(Nc3ccncc3)c3ccccc3n2)n1 [GSK223675] | 0% | 17% | 12% | 0% | 0% | 0% | 0% | 5% | 0% | 12% | 
CC1=C(C(=O)Nc2cc3cn[nH]c3cc2F)C(c2ccc(C(F)(F)F)cc2)CC(=O)N1 (centres unmarked) [GSK429286] | 0% | 10% | 24% | 0% | 0% | 0% | 0% | 13% | 0% | 29% | 
Cc1ccccc1-n1cnc2c(N)ncnc21 [SKF-97510] | 0% | 1% | 0% | 0% | 0% | 0% | 0% | 0% | 0% | 0% | 
CC(C)(C)c1ccc(C(=O)Nc2cn3cc(Cl)ccc3n2)cc1 | 0% | 3% | 0% | 0% | 1% | 0% | 0% | 0% | 0% | 4% | 
Cn1ccc2ncnc(Oc3ccc(NC(=O)Nc4ccccc4)cc3)c21 | 0% | 11% | 0% | 24% | 0% | 25% | 17% | 0% | 5% | 0% | 
O=c1cc(N2CCOCC2)nc2n(Cc3cccc(Cl)c3Cl)ccn12 [GSK2286295] | 0% | 8% | 12% | 1% | 0% | 13% | 0% | 14% | 28% | 31% | 
CC(C)(C)c1ccc(C(=O)Nc2cn3cc(-c4cccnc4)ccc3n2)cc1 | 24% | 16% | 5% | 0% | 44% | 52% | 27% | 25% | 15% | 11% | 
COC(=O)c1c(-c2ccccc2)c2cc(C(=O)O)ccc2c(=O)n1Cc1ccccc1 | 0% | 0% | 0% | 31% | 0% | 14% | 0% | 0% | 0% | 0% | 
Cc1cccc(-c2nc(Nc3ccncc3)c3ccccc3n2)n1 [GW855857] | 0% | 4% | 0% | 26% | 11% | 41% | 0% | 0% | 19% | 9% | 

Source: paper PMC5540273 (PLoS ONE, 2017)
